Measured values reported in PubChem BioAssay (NCATS).
Inconclusive results are not listed. Activity calls are given as the source filed them. Unless noted, calls follow the shape of the dose curve; as a rule, active = well fitted curve in either direction with a large enough effect (not every such curve was filed as active); inconclusive = small, poorly fitted or top-dose-only effect, or another doubt; inactive = flat fitted curve, though single readings scatter.

How the values were obtained:
[1] = biological target: Lysosomal acid glucosylceramidase (Homo sapiens) (UniProt P04062); experiment: Glucocerebrosidase-p2 (AID 348; in the data active = potency below about 10 µM; also: potency is read from the fitted curve at half-maximal effect); conditions: purified GBA, blue fluorogenic substrate, 40 min
Method in brief: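 Compounds titrated from 0.6 nM upwards against 0.2 nM enzyme in pH 5.9 citric acid/KH2PO4, taurocholate, tween-20; blue fluorogenic substrate 80 uM, 40 min room temperature, stopped and read Ex 365/Em 440 for AC50.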

[2] = AP1 Signaling Pathway (AID 357); conditions: ME-180 AP-1-bla reporter, EGF-induced, beta-lactamase ratio, 5 h; at 7.69 µM (top of the series) unless noted;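 also: ME-180 reporter cells stimulated with EGF at its EC50 level; % is scaled to controls: 0 for no effect and ±100 for the full control effect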
Method in brief: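 In this screen, ME-180 cells in Opti-MEM with 0.5% dialyzed FBS received EC50 EGF and compound titrations for 5 h. AP-1 reporter beta-lactamase was detected via CCF4 ratio, giving AC50 for positive and negative modulators.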

[3] = NFAT Signaling Pathway (AID 444); conditions: Jurkat NFAT-bla M1, carbachol, beta-lactamase ratio, 5 h; at 7.69 µM (top of the series) unless noted;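 also: carbachol stimulus at about its EC50 of 1 µM final; % is scaled to controls: 0 for no effect and ±100 for the full control effect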
Method in brief: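 Jurkat cells carrying an NFAT-driven β-lactamase reporter and co-transfected muscarinic M1 receptor were treated with compound plus carbachol (1 uM final, an EC50 level) for 5 h at 37 °C. CCF4 loading followed for 1 h at RT; 460/530 nm ratio gave %activity.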

[4] = Stat Signaling Pathway (AID 446); conditions: ME-180 SIE beta-lactamase reporter, IL-6 stimulated, 5 h; at 7.69 µM (top of the series) unless noted;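 also: ME-180 cervical cancer cells given 40 pM IL-6 alongside compound; SIE-controlled beta-lactamase reporter measured as 460/530 nm FRET emission ratio; % is scaled to controls: 0 for no effect and ±100 for the full control effect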
Method in brief: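 Screening format detects activators and inhibitors alike: ME-180 SIE-bla cells stimulated at 40 pM IL-6 for 5 hrs with compound, then dual-emission beta-lactamase read at 405 nm excitation.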

[5] = biological target: Glucocorticoid receptor (Homo sapiens) (UniProt P04150); experiment: GR-GFP Redistribution (AID 450;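 active = compounds whose dose series gives a full or clear partial fitted curve of increased nuclear translocation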; also: potency is read from the fitted curve at half-maximal effect); conditions: U2OS GR-GFP nuclear translocation, laser cytometry, 2 h
[6] = biological target: Glucocorticoid receptor (Homo sapiens) (UniProt P04150); experiment: GR-EFC Redistribution (AID 451; calls by dose curve; also: potency is read from the fitted curve at half-maximal effect); conditions: CHO-K1 GR-EFC translocation, beta-gal luminescence, 2 h
Method in brief: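 CHO-K1 cells stably expressing nuclear-localized β-gal enzyme acceptor and GR fused C-terminally to the enzyme donor fragment; ligand-driven nuclear translocation restores β-gal by complementation. Compounds titrated up to 46 uM final, 2 h at 37 °C; luminescence read.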

[7] = biological target: Mitogen-activated protein kinase 10 (Mus musculus) (UniProt Q61831); experiment: JNK3 AlphaScreen Assay (AID 530); conditions: JNK3 lysate, c-Jun phosphorylation; series mostly up to 11.4 µM;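 also: kinase came from lysate of stimulated human HepG2 cells; signal reports phosphorylation of biotinylated GST-cJun 1-79 at Ser73 with 10 µM ATP; % is scaled to controls: 0 for no effect and ±100 for the full control effect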
Method in brief: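 Inhibitors reduce antibody binding to phosphorylated biotin-cJun, lowering AlphaScreen luminescence. Lysates from HepG2 cells pre-activated by IL-1beta plus TNF-alpha supplied JNK3; compounds were titrated.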

[8] = biological target: 3',5'-cyclic-AMP phosphodiesterase 4B (Homo sapiens) (UniProt Q07343); experiment: qHTS Assay for Inhibitors of PDE-IV (AID 607; active = well fitted activation curve with a large enough effect in the main read-out, with a control signal flat, not every such curve was filed as active; also: % of control where 0% means no effect); conditions: HEK293 ACTOne CNG channel cells, membrane potential fluorescence; series mostly up to 22.9 µM
Method in brief: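 The readout is membrane depolarisation from a cAMP-sensing CNG channel, detected with a potential dye at ex 535/em 590. Cells were HEK293-derived (endogenous PDE-IV) at 1000 cells/well, titrated up to 22.9 uM final.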

Sequence of 3',5'-cyclic-AMP phosphodiesterase 4B (Homo sapiens) (Q07343 whole entry, looked up): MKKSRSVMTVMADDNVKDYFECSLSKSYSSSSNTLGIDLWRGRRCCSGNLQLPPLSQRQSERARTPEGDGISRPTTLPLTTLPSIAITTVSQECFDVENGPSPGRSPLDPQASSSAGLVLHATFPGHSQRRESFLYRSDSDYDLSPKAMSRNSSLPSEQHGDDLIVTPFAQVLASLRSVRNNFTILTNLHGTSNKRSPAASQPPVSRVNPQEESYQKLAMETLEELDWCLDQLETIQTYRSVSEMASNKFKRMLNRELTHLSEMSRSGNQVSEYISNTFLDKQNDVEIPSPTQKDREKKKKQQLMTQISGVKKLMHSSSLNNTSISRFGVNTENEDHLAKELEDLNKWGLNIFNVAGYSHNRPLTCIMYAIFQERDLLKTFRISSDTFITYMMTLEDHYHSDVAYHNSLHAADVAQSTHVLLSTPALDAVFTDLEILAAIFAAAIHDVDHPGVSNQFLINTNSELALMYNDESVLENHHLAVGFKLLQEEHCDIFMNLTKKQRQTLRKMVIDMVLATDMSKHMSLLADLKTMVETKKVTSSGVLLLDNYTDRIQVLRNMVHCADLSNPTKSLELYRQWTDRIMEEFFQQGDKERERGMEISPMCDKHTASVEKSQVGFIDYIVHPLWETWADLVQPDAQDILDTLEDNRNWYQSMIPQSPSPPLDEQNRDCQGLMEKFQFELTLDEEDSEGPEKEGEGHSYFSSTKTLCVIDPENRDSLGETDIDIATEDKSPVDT
Sequence of Lysosomal acid glucosylceramidase (Homo sapiens) (P04062 whole entry, looked up): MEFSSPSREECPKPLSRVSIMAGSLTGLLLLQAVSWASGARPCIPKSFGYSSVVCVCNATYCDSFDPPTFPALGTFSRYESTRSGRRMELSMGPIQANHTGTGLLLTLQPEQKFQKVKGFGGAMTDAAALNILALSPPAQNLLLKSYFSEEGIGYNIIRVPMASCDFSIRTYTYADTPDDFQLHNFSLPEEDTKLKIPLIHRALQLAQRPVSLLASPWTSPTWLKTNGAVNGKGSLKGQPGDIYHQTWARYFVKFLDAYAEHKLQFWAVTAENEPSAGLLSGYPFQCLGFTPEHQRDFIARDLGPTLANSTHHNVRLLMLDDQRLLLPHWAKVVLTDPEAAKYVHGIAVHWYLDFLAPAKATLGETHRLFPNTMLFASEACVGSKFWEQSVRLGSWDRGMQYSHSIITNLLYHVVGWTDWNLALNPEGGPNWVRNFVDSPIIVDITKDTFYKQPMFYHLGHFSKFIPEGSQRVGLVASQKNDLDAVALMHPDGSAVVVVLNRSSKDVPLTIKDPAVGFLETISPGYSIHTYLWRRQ
Sequence of Glucocorticoid receptor (Homo sapiens) (P04150 whole entry, looked up, the tested form may be a part): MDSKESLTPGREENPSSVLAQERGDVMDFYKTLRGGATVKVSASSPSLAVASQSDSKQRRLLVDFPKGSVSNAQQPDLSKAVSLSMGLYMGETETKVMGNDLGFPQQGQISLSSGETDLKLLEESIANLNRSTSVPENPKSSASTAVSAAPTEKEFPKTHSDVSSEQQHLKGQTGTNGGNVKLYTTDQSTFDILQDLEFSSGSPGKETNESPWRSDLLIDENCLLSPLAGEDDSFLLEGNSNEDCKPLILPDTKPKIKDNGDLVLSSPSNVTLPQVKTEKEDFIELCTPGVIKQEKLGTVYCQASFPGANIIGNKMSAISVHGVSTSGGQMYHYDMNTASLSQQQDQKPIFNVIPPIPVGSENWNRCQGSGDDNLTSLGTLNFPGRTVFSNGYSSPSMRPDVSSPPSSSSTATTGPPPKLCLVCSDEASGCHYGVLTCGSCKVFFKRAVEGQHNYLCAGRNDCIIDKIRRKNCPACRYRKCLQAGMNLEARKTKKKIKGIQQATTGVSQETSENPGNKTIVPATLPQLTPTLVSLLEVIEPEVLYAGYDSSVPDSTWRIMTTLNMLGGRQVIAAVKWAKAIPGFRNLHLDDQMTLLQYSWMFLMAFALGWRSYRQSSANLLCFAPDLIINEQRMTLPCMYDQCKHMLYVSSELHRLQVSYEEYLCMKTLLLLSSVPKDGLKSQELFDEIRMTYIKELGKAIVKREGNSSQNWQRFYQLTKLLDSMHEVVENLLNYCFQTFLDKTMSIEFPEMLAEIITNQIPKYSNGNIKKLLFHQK

O=C(Nc1c[nH]c(=O)[nH]c1=O)Oc1ccccc1
inactive: Potency [1] > 11.4 µM | activity change, negative = inhibition [2] 1.22% | activity change, negative = inhibition [3] 2.28% | activity, negative = inhibition [4] -1.82% | Potency [5] > 46 µM | Potency [6] > 9.22 µM | Potency [7] | Potency [8]

NC(=O)C/C=C\CC(N)=O
inactive: Potency [1] > 11.4 µM | activity change, negative = inhibition [2] 1.15% | activity change, negative = inhibition [3] 10.3% | activity, negative = inhibition [4] -3.27% | Potency [5] > 46 µM | Potency [6] > 9.22 µM | Potency [7] | Potency [8]

OCCSCc1cc(Cl)cc(Cl)c1O
inactive: Potency [1] > 11.4 µM | activity change, negative = inhibition [2] -3.03% | activity change, negative = inhibition [3] 14.2% | activity, negative = inhibition [4] 17.5% | Potency [5] > 46 µM | Potency [6] > 9.22 µM | Potency [7] | Potency [8]

CC(C)=CCNc1ncnc2nc[nH]c12
inactive: Potency [1] > 11.4 µM | activity change, negative = inhibition [2] 3.85% | activity change, negative = inhibition [3] 6.81% | activity, negative = inhibition [4] 5.75% | Potency [5] > 46 µM | Potency [6] > 9.22 µM | Potency [7] | Potency [8]

CC1=NNC(=S)NCCCN2CCN(CCCNC(=S)NN=C(C)C=NNC(=S)NCCCN3CCN(CCCNC(=S)NN=C1)CC3)CC2
inactive: Potency [1] > 11.4 µM | activity change, negative = inhibition [2] 4.7% | activity change, negative = inhibition [3] 5.96% | activity, negative = inhibition [4] -0.247% | Potency [5] > 46 µM | Potency [6] > 9.22 µM | Potency [7] | Potency [8]

CC(=O)Nc1ccccc1C=C1c2ccccc2-c2ccccc21
inactive: Potency [1] > 11.4 µM | activity change, negative = inhibition [2] -4.76% | activity change, negative = inhibition [3] 18% | activity, negative = inhibition [4] -16.5% | Potency [5] > 46 µM | Potency [6] > 9.22 µM | Potency [7] | Potency [8]

NC(=O)C[C@@H](N)c1nn[nH]n1
inactive: Potency [1] > 11.4 µM | activity change, negative = inhibition [2] 9.01% | activity change, negative = inhibition [3] 14.8% | activity, negative = inhibition [4] 9.79% | Potency [5] > 46 µM | Potency [6] > 9.22 µM | Potency [7] | Potency [8]

O=C(O)CN(CC(=O)O)c1ccccc1
inactive: Potency [1] > 11.4 µM | activity change, negative = inhibition [2] 7.7% | activity change, negative = inhibition [3] 8.14% | activity, negative = inhibition [4] 13.6% | Potency [5] > 46 µM | Potency [6] > 9.22 µM | Potency [7] | Potency [8]

C[C@@H](CCC(=O)O)C(=O)O
inactive: Potency [1] > 11.4 µM | activity change, negative = inhibition [2] 3.57% | activity change, negative = inhibition [3] 5.4% | activity, negative = inhibition [4] 0.834% | Potency [5] > 46 µM | Potency [6] > 9.22 µM | Potency [7] | Potency [8]

C[N+]1(C)CCO[C@](O)(c2ccccc2)C1
inactive: Potency [1] > 11.4 µM | activity change, negative = inhibition [2] 7.17% | activity change, negative = inhibition [3] -3.28% | activity, negative = inhibition [4] 6.89% | Potency [5] > 46 µM | Potency [6] > 9.22 µM | Potency [7] | Potency [8]

CC(C)CCNc1ncnc2[nH]ncc12
inactive: Potency [1] > 11.4 µM | activity change, negative = inhibition [2] 6.28% | activity change, negative = inhibition [3] -25.7% | activity, negative = inhibition [4] -5.65% | Potency [5] > 46 µM | Potency [6] > 9.22 µM | Potency [7] | Potency [8]

NS(=O)(=O)c1ccc(NCc2cnc3ccccc3c2)cc1
inactive: Potency [1] > 11.4 µM | activity change, negative = inhibition [2] -2.59% | activity change, negative = inhibition [3] 13.4% | activity, negative = inhibition [4] 0.424% | Potency [5] > 46 µM | Potency [6] > 9.22 µM | Potency [7] | Potency [8]

CCCc1cc(COC)c(C#N)c(=O)[nH]1
inactive: Potency [1] > 11.4 µM | activity change, negative = inhibition [2] 1.77% | activity change, negative = inhibition [3] -2.55% | activity, negative = inhibition [4] 3.43% | Potency [5] > 46 µM | Potency [6] > 9.22 µM | Potency [7] | Potency [8]

OC(Cc1ccccc1)(Cc1ccccc1)c1ccccc1
inactive: Potency [1] > 11.4 µM | activity change, negative = inhibition [2] -8.82% | activity change, negative = inhibition [3] -15.2% | activity, negative = inhibition [4] 11% | Potency [5] > 46 µM | Potency [6] > 9.22 µM | Potency [7] | Potency [8]

Cc1ccc(CCCC(=O)O)cc1C
inactive: Potency [1] > 11.4 µM | activity change, negative = inhibition [2] 2.32% | activity change, negative = inhibition [3] 9.24% | activity, negative = inhibition [4] 3.42% | Potency [5] > 46 µM | Potency [6] > 9.22 µM | Potency [7] | Potency [8]

Cc1nc(N)nc2ccccc12
inactive: Potency [1] > 11.4 µM | activity change, negative = inhibition [2] -0.162% | activity change, negative = inhibition [3] 0.491% | activity, negative = inhibition [4] 2.21% | Potency [5] > 46 µM | Potency [6] > 9.22 µM | Potency [7] | Potency [8]

O[C@H]([C@H](O)[C@@H](O)c1nc2ccccc2[nH]1)[C@@H](O)c1nc2ccccc2[nH]1
inactive: Potency [1] > 11.4 µM | activity change, negative = inhibition [2] 6.21% | activity change, negative = inhibition [3] 19.9% | activity, negative = inhibition [4] 6.86% | Potency [5] > 46 µM | Potency [6] > 9.22 µM | Potency [7] | Potency [8]

CC(C)=C[C@H]1[C@@H](COC(=O)c2cc3c(cc2Cl)OCO3)C1(C)C
inactive: Potency [1] > 11.4 µM | activity change, negative = inhibition [2] 9.62% | activity change, negative = inhibition [3] 1.43% | activity, negative = inhibition [4] 13.6% | Potency [5] > 46 µM | Potency [6] > 9.22 µM | Potency [7] | Potency [8]

O=C(O)CNC(=O)[C@H]1NC(C(F)(F)F)(C(F)(F)F)OC1(C(F)(F)F)C(F)(F)F
inactive: Potency [1] > 11.4 µM | activity change, negative = inhibition [2] -4.91% | activity change, negative = inhibition [3] 10.9% | activity, negative = inhibition [4] -14.7% | Potency [5] > 46 µM | Potency [6] > 9.22 µM | Potency [7] | Potency [8]

CN(C)Cc1cc(C(=O)O)cc(CN(C)C)c1O
inactive: Potency [1] > 11.4 µM | activity change, negative = inhibition [2] 4.91% | activity change, negative = inhibition [3] 3.37% | activity, negative = inhibition [4] -1.77% | Potency [5] > 46 µM | Potency [6] > 9.22 µM | Potency [7] | Potency [8]

N[C@@H](CSc1nc2ccccn2c1[N+](=O)[O-])C(=O)O
inactive: Potency [1] > 11.4 µM | activity change, negative = inhibition [2] -2.33% | activity change, negative = inhibition [3] 9.56% | activity, negative = inhibition [4] -1.41% | Potency [5] > 46 µM | Potency [6] > 9.22 µM | Potency [7] | Potency [8]

c1ccc(-c2ccc(-c3ccc(C4=NCCN4)cc3)o2)cc1
inactive: Potency [1] > 11.4 µM | activity change, negative = inhibition [2] 8.2% | activity change, negative = inhibition [3] 9.65% | activity, negative = inhibition [4] 25.4% | Potency [5] > 46 µM | Potency [6] > 9.22 µM | Potency [7] | Potency [8]

O=C(O)[C@@H]1CCCN1Cc1cc2ccccc2c2ccccc12
inactive: Potency [1] > 11.4 µM | activity change, negative = inhibition [2] 21.6% | activity change, negative = inhibition [3] 17.3% | activity, negative = inhibition [4] 2.3% | Potency [5] > 46 µM | Potency [6] > 9.22 µM | Potency [7] | Potency [8]

Cc1cc(=O)[nH]c(/N=C(\N)Nc2ccc(Cl)cc2)n1
inactive: Potency [1] > 11.4 µM | activity change, negative = inhibition [2] -8.26% | activity change, negative = inhibition [3] -9.44% | activity, negative = inhibition [4] -3.21% | Potency [5] > 46 µM | Potency [6] > 9.22 µM | Potency [7] | Potency [8]

NC1(C(=O)OCc2ccccc2)CCCC1
inactive: Potency [1] > 11.4 µM | activity change, negative = inhibition [2] 8.77% | activity change, negative = inhibition [3] -4.79% | activity, negative = inhibition [4] 3.45% | Potency [5] > 46 µM | Potency [6] > 9.22 µM | Potency [7] | Potency [8]

CC(C)Oc1cc(O)c2c(c1)OCC=C2CCC(=O)O
inactive: Potency [1] > 11.4 µM | activity change, negative = inhibition [2] 0.742% | activity change, negative = inhibition [3] -2.86% | activity, negative = inhibition [4] 0.331% | Potency [5] > 46 µM | Potency [6] > 9.22 µM | Potency [7] | Potency [8]
